Experimental data as given in PubChem BioAssay AID2685 (National Center for Advancing Translational Sciences (NCATS), 2010).
Among all 320,000 compounds or so, about 2,100 (0.66%) were called active. Roughly 53% stayed inconclusive and do not appear here. The call rests on the fitted dose curve; in most records, active means well fitted inhibition curve with a large enough effect in the signal ratio, with a control signal flat (not every such curve was filed as active); inconclusive means small, poorly fitted or top-dose-only effect, or effect the other way, or a change in a side signal; inactive means flat fitted curve, though single readings scatter; the % refers to the signal ratio. The entries come from a sample that favours actives as a whole.

Test: qHTS Assay for Lipid Storage Modulators in Drosophila S3 Cells;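 on cell number change: cells counted by Cell Tracker Red CMTPX staining in the red channel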; on lipid storage change, negative = inhibition: on the % scale 0 is the no-effect control and ±100 the full control effect
Conditions: BODIPY lipid droplet fluorescence, 18-24 h, cells fed with added oleic acid; cell number change: measured here: cell count max response; series mostly up to 46.1 µM; lipid storage change, negative = inhibition: at the top concentration
Method in brief: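 Drosophila S3 cells got compounds at several concentrations plus oleic acid (400 uM solution). Laser-scanning cytometry with 488 nm excitation read lipid droplets at 500-530 nm and cells at 575-640 nm. Percent activity was relative to 20 uM Triacsin C.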
Potency means the concentration at half of the fitted maximal effect.

| SMILES | outcome | cell number change [%] | lipid storage change, negative = inhibition | Potency |
| --- | --- | --- | --- | --- |
| OCC1(CCc2ccccc2)CCN(Cc2cnc(N3CCCC3)s2)CC1 | inactive | -1.4 |  |  |
| CC(=O)N1CCN(c2nc3ccc([N+](=O)[O-])cc3s2)CC1 | inactive | -3.82 |  |  |
| CCCCOc1ccc(C(=O)N=c2sccn2C)cc1OC |  | -1.16 | -21.4% (inactive) |  |
| Cc1nc2cc(NC(=O)Nc3cccc4ccccc34)ccc2n1C |  | 19.9 | -7.94% (inactive) |  |
| O=C(O)CSc1nnc(-c2cccnc2)n1Cc1ccccc1 |  | 0.309 | 7.76% (inactive) |  |
| Cc1cc(OC(C)C(=O)N2CCN(c3ccccc3)CC2)c2c(C)c(C)c(=O)oc2c1 (stereo not drawn) | inactive | 5.19 |  |  |
| COc1ccc(-c2cc3nc(C)c(CCC(=O)N4CCN(c5ccccn5)CC4)c(C)n3n2)c(OC)c1 |  | -15.1 | -2.84% (inactive) |  |
| Cc1nc(Nc2ccccc2Br)c2nnn(Cc3ccccc3)c2n1 |  | 8.19 | -10.6% (inactive) |  |
| COc1ccc(NC(=O)CSc2nncs2)cc1S(N)(=O)=O | inactive |  |  |  |
| CC(NC(=O)c1ccc(S(=O)(=O)Nc2ccccc2)cc1)c1ccc(S(N)(=O)=O)cc1 (stereo not drawn) | inactive | 2.41 |  |  |
| COc1cc(/C=C2\SC(=S)N(CC(=O)O)C2=O)ccc1OS(=O)(=O)c1ccc(C)cc1 |  | -2.94 | -18.6% (inactive) |  |
| O=C(Nc1cccc(NC(=O)c2cccc(F)c2)n1)c1cccc(F)c1 |  |  |  | 6.51 µM (active) |
| O=c1c2ccccc2c(-c2ccccc2)nn1-c1ccccn1 |  |  | 21.9% (inactive) |  |
| O=C(NNC(=O)c1ccc2ccccc2n1)c1ccc(O)cc1 |  | -5.74 | 13% (inactive) |  |
| COc1ccc(C2CC2/C(C)=N/OC(=O)c2cccs2)cc1 (stereo not drawn) | inactive |  |  |  |
| CC(=O)c1cccc(NC(=O)C2CC(=O)N(Cc3ccccc3)C2)c1 (stereo not drawn) | inactive |  |  |  |
| Cc1cc(=O)n2nc(N3CCC(C(=O)NCCc4ccccc4)CC3)sc2n1 |  | 7.93 | 16.9% (inactive) |  |
| c1ccc(C[C@H]2CNCCN2CCc2cccc3ccccc23)cc1 |  | -0.264 | 2.45% (inactive) |  |
| Cc1ccccc1NC(=O)COC(=O)c1ccc(S(=O)(=O)N2CCCC2)cc1 |  | 10.7 | 9.1% (inactive) |  |
| NC(=O)c1nsc(C(=O)N(Cc2ccco2)C(C(=O)NCc2ccc(F)cc2)c2ccc(O)cc2)c1N (stereo not drawn) | inactive |  |  |  |
| COCCn1nnnc1C(c1ccccn1)N1CCN(c2cccc(C)c2C)CC1 (stereo not drawn) |  | 1.34 | 3.18% (inactive) |  |
| CC1=C(C(=O)OCC2CCCO2)C(c2cccc(O)c2)NC(=O)N1 (stereo not drawn) | inactive | -24.8 |  |  |
| O=C(COc1ccccc1)NNC(=S)NC(=O)c1ccc(Cl)cc1Cl |  | -11.7 | 3.86% (inactive) |  |

| SMILES | outcome | cell number change [%] | lipid storage change, negative = inhibition | Potency |
| --- | --- | --- | --- | --- |
| CN(C)CCN(C(=O)c1ccc(C(=O)c2ccccc2)cc1)c1nc2cc3c(cc2s1)OCO3 |  | 29 | 18.9% (inactive) |  |
| CC(C)(C)c1ccc(Cn2nnc3c(=O)[nH]c(C4CCN(C(=O)c5ccco5)CC4)nc32)cc1 |  | -8.06 |  | 20.6 µM (active) |
| O=[N+]([O-])c1cnc2ccccc2c1 |  | 16.2 | 2.15% (inactive) |  |
| CCCS(=O)(=O)c1nc(S(=O)(=O)c2ccc(C)cc2)c(N2CCC3(CC2)OCCO3)s1 |  | -26.8 | 17.8% (inactive) |  |
| CCOC(=O)C1=C(C)NC(C)=C(C(=O)OCC)C1C(=O)OCC(=O)NC1(C#N)CCCCC1 |  |  | 18.2% [at 0.0737 µM] (inactive) |  |
| CCOC(=O)N1CCC(NC(=O)c2ccc3c(c2)N(C)C(=O)/C(=C/c2cccc(OC)c2)S3)CC1 |  | -26 |  | 2.91 µM (active) |
| CCn1cc([N+](=O)[O-])c(C(=O)Nc2nc(-c3ccc(C)c(C)c3)c(C)s2)n1 |  | -14.3 | 1.14% (inactive) |  |
| O=C(Nc1cccc(NC(=O)c2ccc([N+](=O)[O-])o2)c1)c1ccco1 |  | 19.2 |  | 5.8 µM (active) |
| CC(=O)Nc1ccc(S(=O)(=O)NCC(=O)OCC(=O)N2CCCc3ccccc32)cc1 |  | -6.74 | 17.9% (inactive) |  |
| Cn1c(=O)oc2cc(S(=O)(=O)NCc3ccco3)ccc21 |  | 0.921 | 1.46% (inactive) |  |
| Cc1ccc(/C=N/NC(=O)c2ccc(C(=O)N/N=C/c3ccc(C)s3)o2)s1 |  | 10.7 | -1.54% (inactive) |  |
| CC(Sc1ccccc1)C(=O)N1CCN(S(=O)(=O)c2ccccc2)CC1 (stereo not drawn) |  | 22.7 |  | 0.0103 µM (active) |
| O=C(NCc1ccccn1)Nc1cc(Cl)cc(Cl)c1 |  | 7.72 | -7.61% (inactive) |  |
| COc1cccc(CNC(=O)C2CCCN(c3ncnc4c3nc3n4CCCCC3)C2)c1 (stereo not drawn) | inactive |  |  |  |
| COc1ccccc1OCCNC(=O)c1cc(=O)[nH]c2ccccc12 |  | 13.3 | 8.99% (inactive) |  |
| CN(C)c1c2ccccc2nc2c(F)c(F)c(F)c(F)c12 |  | -0.117 | 0.999% (inactive) |  |
| COC(=O)c1ccc(/C=C/C(=O)O)cc1 |  | 2.73 | 3.31% (inactive) |  |
| CCCCN1C(=O)/C(=C2\SC(N3CCOCC3)=NC2=O)c2ccccc21 |  | -1.69 |  | 8.2 µM (active) |
| COc1ccc2nc(/C=N/NC(=O)[C@H](CCSC)NC(=O)OC(C)(C)C)ccc2c1 | inactive | 13.4 |  |  |
| CCn1c(=O)c2ccccc2n(CC(=O)NCCC2=CCCCC2)c1=O |  | 25.4 | 3.41% (inactive) |  |
| COC(=O)N1[C@H](Cc2ccccc2)C=C[C@]1(C)C(=O)O |  | -7.24 | -10.2% (inactive) |  |
| Cc1ccc(C)c(OCCOCCN2CCOCC2)c1 |  | 3.66 |  | 7.31 µM (active) |
| CN1/C(=C\C(=O)C(F)F)C(C)(C)c2ccccc21 | inactive |  |  |  |

| SMILES | outcome | cell number change [%] | lipid storage change, negative = inhibition | Potency |
| --- | --- | --- | --- | --- |
| COc1ccccc1N(CC(=O)NCC1CCCO1)C(=O)CNS(=O)(=O)c1ccccc1 (stereo not drawn) |  |  | 6.59% (inactive) |  |
| CCCn1cc2c(c1-c1ccc(C)cc1)c(=O)n(C)c(=O)n2C |  | 4.81 | -9.64% (inactive) |  |
| Cc1ccc(-n2c(O)c(/C=N/n3cnnc3)c3ccccc3c2=O)cc1 |  | 9.27 | 5.77% (inactive) |  |
| O=C(/C=C/c1cccc([N+](=O)[O-])c1)c1cccs1 |  | -11.1 |  | 23.1 µM (active) |
| COc1ccc(C2C(C(=O)NCc3ccccn3)c3ccccc3C(=O)N2C)cc1OC (stereo not drawn) | inactive |  |  |  |
| CN(CC(=O)Nc1ccc(Cl)cc1)C(=O)c1cc(-c2cccs2)nn1-c1ccccc1 |  | 15.7 | 16.7% (inactive) |  |
| CCN(CC)S(=O)(=O)c1cccc(C(=O)NC2=NCCS2)c1 |  | -2.91 | -13.9% (inactive) |  |
| CCSc1nnc2nc3[nH]c4c(C)cccc4c3nn12 |  | 0.802 | 3.26% (inactive) |  |
| CN1/C(=C\C(=O)c2cccs2)Sc2ccccc21 |  | 18.5 | 24.2% (inactive) |  |
| CCn1c(=O)cc(OCC(=O)Nc2ccc(C)cn2)c2ccccc21 |  | 8 | 23.2% (inactive) |  |
| Cc1nc2cc(Nc3nnc(-c4ccccc4)c4ccccc34)ccc2n1C |  | -29.7 |  | 11.6 µM (active) |
| COc1ccccc1C(=O)NCCn1cc(SCC(=O)NCC2CCCO2)c2ccccc21 (stereo not drawn) |  | -16.8 |  | 18.4 µM (active) |
| O=C(Nc1ccccc1N1CCN(C(=O)c2ccccc2)CC1)c1ccc([N+](=O)[O-])o1 |  | 11.7 |  | 8.2 µM (active) |
| CCc1ccc(OCC(=O)Nc2ccc3c(c2)COC3=O)cc1 |  | 8.42 | 16% (inactive) |  |
| O=C(NCC1CCCO1)c1ccc2c(c1)C(=O)N(c1cccc([N+](=O)[O-])c1)C2=O (stereo not drawn) |  | -9.52 |  | 0.82 µM (active) |
| CCOC(=O)C1CCN(CC(O)COCc2ccc3c(c2)OCO3)CC1 (stereo not drawn) |  |  | 6.44% (inactive) |  |
| O=C(Cc1ccc(Cl)cc1)NNC(=O)C1CC=CCC1C(=O)O (stereo not drawn) |  |  |  | 18.4 µM (active) |
| O=C(O)c1ccc2c(c1)C(=O)N(c1ncccn1)C2=O | inactive | -0.987 |  |  |
| CC(C)(C)C(=O)N1CCN(c2ccc(NC(=O)c3ccc4c(c3)OCCO4)cc2)CC1 |  | -3.48 |  | 16.4 µM (active) |
| Cc1cnc2cc([N+](=O)[O-])ccc2n1 |  | 9.36 | -3.52% (inactive) |  |
| COc1ccccc1Nc1ccc([N+](=O)[O-])cn1 |  | 25.6 | 3.34% (inactive) |  |
| COc1ccc(CN2c3cc(S(=O)(=O)N4CCOCC4)ccc3N3CCCC32)cc1 (stereo not drawn) |  | 1.21 |  | 16.4 µM (active) |
| CCOc1ccccc1NC(=S)NC1CC2CCC1C2 (stereo not drawn) |  | 6.16 | 8.44% (inactive) |  |

| SMILES | outcome | cell number change [%] | lipid storage change, negative = inhibition | Potency |
| --- | --- | --- | --- | --- |
| CCOc1cc(C(=S)N2CCN(C)CC2)ccc1OCC(=O)N1CCOCC1 |  | -0.877 | 12.5% (inactive) |  |
| C[C@H](NC(=O)c1nc[nH]c1C(=O)N[C@@H](Cc1ccccc1)C(=O)OCc1ccccc1)c1ccccc1 |  |  | -6.18% (inactive) |  |
| COc1cc(OC)cc(C(=O)NC(=S)NNC(=O)Cc2cccs2)c1 |  | 0.453 | 14.8% (inactive) |  |
| Cc1ccccc1C(=O)c1cccn1CC(=O)NCC(C)c1ccccc1 (stereo not drawn) | inactive | -7.34 |  |  |
| S=C1NCCOCCOCCOCCNC(=S)N2CCOCCOCCN1CCOCCOCC2 |  | -2.24 | 12.4% (inactive) |  |
| COCCN(C(=S)Nc1ccccc1OC)C(C)c1cccs1 (stereo not drawn) |  | 10.3 | 18.6% (inactive) |  |
| N/C(=N\OC(=O)c1cc([N+](=O)[O-])ccc1Cl)c1cccnc1 |  | -8.86 | -20.1% (inactive) |  |
| COc1cc(C(=O)NC2CC(C)(C)Cc3c2cnn3-c2ccccc2)cc(OC)c1OC (stereo not drawn) |  | 9.79 | 6.07% (inactive) |  |
| O=C(N/N=C/c1ccc(-c2cccc(C(F)(F)F)c2)o1)c1cccc(F)c1 | inactive |  |  |  |
| Cc1ccc(NC(=O)CCN2C(=O)C3C4CCC(C4)C3C2=O)cc1[N+](=O)[O-] (stereo not drawn) |  | -0.215 | 2.12% (inactive) |  |
| COc1ccc(-n2c(C)ccc2-c2ccccc2)cn1 |  | 3.52 |  | 14.6 µM (active) |
| CC(Sc1ccccc1)C(=O)N1CCN(S(=O)(=O)c2ccccc2F)CC1 (stereo not drawn) |  | -14.5 | -1.62% (inactive) |  |
| C=CCn1c(O)c(C=Nc2ccccc2)sc1=S | inactive | 8.83 |  |  |
| COC(=O)c1ccc2c(=O)n(CCCCCC(=O)NC(C)C)c(=O)[nH]c2c1 |  |  | 20.1% (inactive) |  |
| Cc1ccc(SCc2cc(=O)n3[nH]c(C)nc3n2)cc1 | inactive |  |  |  |
| O=C(COC(=O)c1ccc(S(=O)(=O)N2CCOCC2)cc1)NCc1cccs1 |  | -3.56 | -5.08% (inactive) |  |
| Cc1ccc(CSCC(=O)NCc2ccco2)cc1 |  | 14.7 | -0.179% (inactive) |  |
| CC1CCN(CCCNC(=O)C2CCN(S(=O)(=O)N3CCC4(CC3)OCCO4)CC2)CC1 |  | 1.22 | -18.8% (inactive) |  |
| COc1ccccc1C1NC(=O)NC(C)=C1C(=O)OCc1ccccc1 (stereo not drawn) |  | 8.03 | 7.18% (inactive) |  |
| COc1ccc(C2=CC(=O)C[C@H](c3ccc(F)cc3)C2)cc1F | inactive |  |  |  |
| CCCCC(C)(O)C/C=C/[C@H]1[C@H](O)CC(=O)[C@@H]1CCCCCCC(=O)OC (stereo partly drawn) |  | -1.2 |  | 23.1 µM (active) |
| CN(C)CCNc1oc(-c2cccc(Cl)c2)nc1C#N |  |  | 6.31% (inactive) |  |
